In article PMC7862700, “An all-to-all approach to the identification of sequence-specific readers for epigenetic DNA modifications on cytosine”:

Key:
Test in all cases: DAPPL (digital affinity profiling via proximity ligation, sequencing); 10 mM Tris-HCl pH 7.5, 50 mM NaCl, 1 mM DTT, 4% glycerol, room temperature, 30 min; GST-TFs on glutathione beads, 16-mer random dsDNA library, 0.1% formaldehyde crosslink after washing; high values mean tight binding
Details in all cases: protein: recombinant; tags: N-terminal GST; dsDNA, one strand shown
FLI1 = target: T1, FLI1 (Homo sapiens, UniProt Q01543 1-452)
T1 sequence: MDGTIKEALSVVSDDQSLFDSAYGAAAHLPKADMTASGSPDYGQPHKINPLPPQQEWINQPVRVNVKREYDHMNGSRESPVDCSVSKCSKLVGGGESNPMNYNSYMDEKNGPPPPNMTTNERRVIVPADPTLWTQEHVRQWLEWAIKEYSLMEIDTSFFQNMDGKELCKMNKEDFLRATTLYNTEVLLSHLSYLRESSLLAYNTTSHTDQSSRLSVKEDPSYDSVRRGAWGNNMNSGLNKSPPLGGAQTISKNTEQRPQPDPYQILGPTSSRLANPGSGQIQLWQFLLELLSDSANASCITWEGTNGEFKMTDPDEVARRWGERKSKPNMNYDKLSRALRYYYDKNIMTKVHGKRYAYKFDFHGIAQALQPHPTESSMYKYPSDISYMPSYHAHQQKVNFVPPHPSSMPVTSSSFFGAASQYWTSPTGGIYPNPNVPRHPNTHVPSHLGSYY
How it was run: (§1)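 Sequencing on an Illumina NextSeq500 followed washing, crosslinking with 0.1% formaldehyde, proximity ligation (BsaI/T4 ligase, 1 h, 37 °C) and PCR amplification of pools that had been incubated for 30 min at room temperature with 200 nmole of a random double-stranded 16-mer DNA library in Tris/NaCl/DTT/glycerol buffer. Each pool held DNA-barcoded human transcription factors, expressed in yeast as GST fusions and captured on glutathione beads, plus a tag-only sample. Binding signal is a hexamer's read frequency for a factor divided by its frequency in the tag-only sample.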

ELK1 = target: T2, ELK1 (Homo sapiens, UniProt P19419 1-428)
T2 sequence: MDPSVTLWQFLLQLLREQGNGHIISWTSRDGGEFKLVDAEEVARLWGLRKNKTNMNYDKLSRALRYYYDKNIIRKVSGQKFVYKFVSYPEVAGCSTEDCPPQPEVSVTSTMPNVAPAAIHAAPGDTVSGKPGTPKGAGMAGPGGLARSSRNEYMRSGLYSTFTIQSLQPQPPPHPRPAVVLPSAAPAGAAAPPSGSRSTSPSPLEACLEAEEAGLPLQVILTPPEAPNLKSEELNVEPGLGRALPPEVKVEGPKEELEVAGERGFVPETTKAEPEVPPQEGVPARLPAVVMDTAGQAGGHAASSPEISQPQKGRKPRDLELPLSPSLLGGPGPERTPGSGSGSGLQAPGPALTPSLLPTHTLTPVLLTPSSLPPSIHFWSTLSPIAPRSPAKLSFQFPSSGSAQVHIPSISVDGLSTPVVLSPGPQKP
How it was run: as §1

GABPA = target: T3, GABPA (Homo sapiens, UniProt Q06546 1-454)
T3 sequence: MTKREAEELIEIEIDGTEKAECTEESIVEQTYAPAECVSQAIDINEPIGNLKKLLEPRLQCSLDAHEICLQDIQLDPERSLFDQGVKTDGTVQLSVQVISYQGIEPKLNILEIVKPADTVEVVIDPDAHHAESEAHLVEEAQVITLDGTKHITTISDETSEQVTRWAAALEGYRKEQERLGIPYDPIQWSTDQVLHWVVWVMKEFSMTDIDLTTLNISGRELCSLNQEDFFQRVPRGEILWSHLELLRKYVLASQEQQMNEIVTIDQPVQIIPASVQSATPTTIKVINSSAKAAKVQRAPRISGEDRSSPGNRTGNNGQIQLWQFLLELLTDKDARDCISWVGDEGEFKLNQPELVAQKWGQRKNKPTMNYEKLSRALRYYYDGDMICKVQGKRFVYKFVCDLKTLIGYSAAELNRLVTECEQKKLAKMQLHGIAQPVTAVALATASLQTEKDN
How it was run: as §1

ERG = target: T4, ERG (Homo sapiens, UniProt P11308 1-479)
T4 sequence: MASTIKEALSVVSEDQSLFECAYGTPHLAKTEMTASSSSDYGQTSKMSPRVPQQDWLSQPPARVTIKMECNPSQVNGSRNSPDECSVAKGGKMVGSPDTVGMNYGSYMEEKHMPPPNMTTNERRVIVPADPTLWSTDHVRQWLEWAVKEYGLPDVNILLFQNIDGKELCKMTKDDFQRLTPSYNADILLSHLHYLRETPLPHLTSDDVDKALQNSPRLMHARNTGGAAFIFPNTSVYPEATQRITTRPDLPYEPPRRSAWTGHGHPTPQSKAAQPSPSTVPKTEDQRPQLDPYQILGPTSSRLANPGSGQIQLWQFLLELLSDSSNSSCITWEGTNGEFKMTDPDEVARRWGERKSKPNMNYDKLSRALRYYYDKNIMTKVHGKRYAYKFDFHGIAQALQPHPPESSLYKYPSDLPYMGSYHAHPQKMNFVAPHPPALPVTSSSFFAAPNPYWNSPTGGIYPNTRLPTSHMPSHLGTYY
How it was run: as §1

ELF1 = ELF1 (Homo sapiens, UniProt P32519 1-619)
Sequence of ELF1 (P32519 whole entry): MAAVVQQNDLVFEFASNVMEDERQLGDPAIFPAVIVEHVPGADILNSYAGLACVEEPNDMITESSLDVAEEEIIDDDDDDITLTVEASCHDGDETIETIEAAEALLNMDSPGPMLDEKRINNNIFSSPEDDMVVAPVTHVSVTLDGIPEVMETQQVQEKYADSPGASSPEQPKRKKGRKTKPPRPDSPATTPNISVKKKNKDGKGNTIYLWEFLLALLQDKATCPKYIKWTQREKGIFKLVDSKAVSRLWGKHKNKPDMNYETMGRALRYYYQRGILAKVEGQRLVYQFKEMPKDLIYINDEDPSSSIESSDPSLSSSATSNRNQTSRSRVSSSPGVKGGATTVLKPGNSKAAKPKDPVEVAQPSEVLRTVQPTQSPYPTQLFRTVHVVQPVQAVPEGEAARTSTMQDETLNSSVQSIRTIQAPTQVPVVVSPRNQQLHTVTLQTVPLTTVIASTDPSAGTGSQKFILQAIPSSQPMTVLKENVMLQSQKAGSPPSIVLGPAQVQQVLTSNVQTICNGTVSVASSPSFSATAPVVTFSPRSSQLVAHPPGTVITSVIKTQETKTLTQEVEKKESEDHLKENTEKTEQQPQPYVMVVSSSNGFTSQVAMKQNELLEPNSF
How it was run: as §1

EHF = target: T5, EHF (Homo sapiens, UniProt Q9NZC4 1-300)
T5 sequence: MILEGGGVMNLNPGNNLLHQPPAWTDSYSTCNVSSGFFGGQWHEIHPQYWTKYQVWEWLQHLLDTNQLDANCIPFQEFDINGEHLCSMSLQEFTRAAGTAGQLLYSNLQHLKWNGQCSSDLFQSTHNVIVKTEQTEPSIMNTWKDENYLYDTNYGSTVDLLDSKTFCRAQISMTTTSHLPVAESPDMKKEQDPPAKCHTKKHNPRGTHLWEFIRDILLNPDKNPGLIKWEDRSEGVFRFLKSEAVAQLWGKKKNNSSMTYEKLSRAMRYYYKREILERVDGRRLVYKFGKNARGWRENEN
How it was run: as §1

SPI1 = SPI1 (Homo sapiens, UniProt P17947 1-270)
How it was run: as §1

SPIB = SPIB (Homo sapiens, UniProt Q01892 1-262)
Sequence of SPIB (Q01892 whole entry): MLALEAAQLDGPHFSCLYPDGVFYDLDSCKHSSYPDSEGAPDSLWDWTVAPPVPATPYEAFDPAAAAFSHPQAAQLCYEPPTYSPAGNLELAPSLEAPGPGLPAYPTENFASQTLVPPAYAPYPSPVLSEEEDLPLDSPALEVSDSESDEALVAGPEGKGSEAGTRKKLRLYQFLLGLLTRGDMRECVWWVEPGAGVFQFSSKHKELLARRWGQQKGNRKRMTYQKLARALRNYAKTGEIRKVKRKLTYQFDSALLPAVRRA
How it was run: as §1

ELK3 = target: T6, ELK3 (Homo sapiens, UniProt P41970 1-407)
T6 sequence: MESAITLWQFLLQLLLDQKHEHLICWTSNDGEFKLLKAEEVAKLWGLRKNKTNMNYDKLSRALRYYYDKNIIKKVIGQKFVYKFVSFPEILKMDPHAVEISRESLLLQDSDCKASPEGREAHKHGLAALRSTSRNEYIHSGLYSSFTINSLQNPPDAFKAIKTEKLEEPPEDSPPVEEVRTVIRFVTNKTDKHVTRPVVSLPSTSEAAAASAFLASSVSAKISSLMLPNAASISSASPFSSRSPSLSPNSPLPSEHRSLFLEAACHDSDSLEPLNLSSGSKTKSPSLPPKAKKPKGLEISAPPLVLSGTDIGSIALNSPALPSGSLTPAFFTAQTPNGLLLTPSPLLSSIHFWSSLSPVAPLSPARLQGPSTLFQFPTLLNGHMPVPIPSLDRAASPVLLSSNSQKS
How it was run: as §1

## CCTTAC
FLI1
  binding signal: 1.31 fold enrichment (6-mer frequency, TF over GST control)
ELK1
  binding signal: 1.35 fold enrichment (6-mer frequency, TF over GST control)
GABPA
  binding signal: 1.37 fold enrichment (6-mer frequency, TF over GST control)
ERG
  binding signal: 1.31 fold enrichment (6-mer frequency, TF over GST control)
ELF1
  binding signal: 1.34 fold enrichment (6-mer frequency, TF over GST control)
EHF
  binding signal: 1.28 fold enrichment (6-mer frequency, TF over GST control)
SPI1
  binding signal: 1.28 fold enrichment (6-mer frequency, TF over GST control)
SPIB
  binding signal: 1.33 fold enrichment (6-mer frequency, TF over GST control)
ELK3
  binding signal: 1.22 fold enrichment (6-mer frequency, TF over GST control)
